The record followed here is PubChem BioAssay (NCI).

The panel holds about 83,000 compounds, 20% with a hit somewhere; the sample as a whole holds those more often.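 Note: values are percent growth. 100 is the growth of untreated cells, values between 100 and 0 indicate rising inhibition; between -100 and 0 indicates cell death.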 A number with no mark means an inactive call. Calls of active or inactive are those of the source. How the source made its calls: active means growth percent below 10; inactive means the rest.

This assay concerns HOP-92 NSCLC. In words: NCI-60 one-dose screen, 48 h (100 = growth as untreated, 0 = no growth, -100 = all killed). Particulars: 10 µM.
Regarding `CC1/C=C/C=C/C=C/C=C/C=C/C=C/C=C/C(O[C@@H]2O[C@H](C)[C@H](O)[C@@H](O)[C@@H]2N)CC(O)C(C(=O)O)C(O)CC(=O)CC(O)CC(O)CC(O)CC(=O)CCCC(=O)CC(=O)OC1C(C)CC(C)C(O)CC(=O)c1ccc(N)cc1` (stereo partly specified), the growth is -88.2% (active). On to `C#C[C@]1(O)CCC2C3CCc4cc(OC5CCCC5)ccc4C3CC[C@@]21C` (stereo partly specified), for which the growth is 99.6%. Consider `CC(=O)[C@@]12O[C@](C)(c3ccccc3)O[C@@H]1CC1C3CCC4=CC(=O)CC[C@]4(C)C3CC[C@@]12C` (stereo partly specified), for which the growth was 76.2%.

As for `COc1ccc2nc3cc(Cl)ccc3c(Nc3cc(CN4CCCC4)c(O)c(CN4CCCC4)c3)c2n1`, the growth was -16.4% (active). Turning to `CCc1cc(Cl)c(OC)c(C(=O)NCC2CCCN2CC)c1O` (stereo unspecified), the growth is 65.8%. For the compound `Cc1cc(C(C#N)c2ccc(Cl)cc2)c(Cl)cc1NC(=O)c1cc(I)cc(I)c1O` (stereo unspecified), the growth is -12.1% (active).

Regarding `C[N+]1(CCCCC[N+]2(C)CCCC2)CCCC1`, the growth is 74.6%.

Regarding `C=C(NC(=O)C(=C)NC(=O)c1csc(C2=NC3c4csc(n4)C4NC(=O)c5csc(n5)C(C(C)(O)C(C)O)NC(=O)C5CSC(=N5)C(=CC)NC(=O)C(C(C)O)NC(=O)c5csc(n5)C3(CC2)NC(=O)C(C)NC(=O)C(=C)NC(=O)C(C)NC(=O)C(C(C)CC)NC2C=Cc3c(C(C)O)cc(nc3C2O)C(=O)OC4C)n1)C(N)=O` (stereo unspecified), the growth was 16.2%. In the case of `Nc1nc(Cl)nc2c1ncn2C1O[C@H](CO)[C@@H](O)[C@@H]1F` (stereo partly specified), the growth was 38.4%.

Regarding `CN1CCN(c2cc3c(cc2F)c(=O)c(C(=O)O)cn3-c2ccc(F)cc2)CC1`, the growth is 118%. On to `CCC1NC(=O)c2cc(S(N)(=O)=O)c(Cl)cc2N1` (stereo unspecified), for which the growth is 91.2%.

For `CC(=O)O[C@@]12CO[C@@H]1C[C@H](O)[C@@]1(C)C(=O)[C@H](O)C3=C(C)[C@@H](OC(=O)[C@H](O)[C@@H](NC(=O)OC(C)(C)C)c4ccccc4)C[C@@](O)([C@@H](OC(=O)c4ccccc4)C12)C3(C)C` (stereo partly specified), the growth was 56.3%. As to `CCCc1nc(C(C)(C)O)c(C(=O)O)n1Cc1ccc(-c2ccccc2-c2nn[nH]n2)cc1`, the growth was 91.7%.

As for `Cc1cc(CC(C)CC(C)(C)C)n(O)c(=O)c1` (stereo unspecified) (tested in a mixture with another compound), the growth was 73.6%. For `CN1CCN(C2=Nc3ccccc3Oc3ccc(Cl)cc32)CC1`, the growth was 80.4%. Consider `Cc1nc2n(c(=O)c1CCN1CCC(c3noc4cc(F)ccc34)CC1)CCC[C@@H]2O`, for which the growth was 97.9%.
